From the supplement of paper PMC10849652
Targets with a hit are over-represented here; the source holds about 7,900 in all. About 0.6% of all pairs of compound and target were hits. Values without a mark were called inactive.

Columns and labels:
Assay in all cases: log2 fold change, soluble protein after heating vs DMSO (PISA); higher = thermal stabilisation; K562 cells, 10 uM, 30 min; active = over 0.2 and 3.5 SD of the protein, either way, in both replicates (recomputed)
[1] = compound: NC(=O)Nc1cc(-c2cccc(F)c2)sc1C(=O)N[C@H]1CCCNC1
In short: (§1)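 K562 cells at 2×10^6 cells/mL were treated with 10 μM compound for 30 min. Aliquots were heated for 3 min across 48°C-58°C, pooled, and extracted in PBS with 0.5% NP-40 at 4°C; soluble protein was the supernatant after 21,000xg for 90 min. Soluble protein was quantified by TMTpro 16plex LC-MS/MS with channel sums equalised, and reported as log2 fold change in thermal stability against DMSO controls, with values from duplicates.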

[2] = compound: NC(=O)c1cnc(N[C@@H]2CCCC[C@@H]2N)nc1Nc1cccc(-n2nccn2)c1
In short: as §1

[3] = compound: NC1(c2ccc(-c3nc4ccn5c(=O)[nH]nc5c4cc3-c3ccccc3)cc2)CCC1
In short: as §1

[4] = compound: NCC(=O)Nc1ccc(-n2nc(C(F)(F)F)cc2-c2ccc3c(ccc4ccccc43)c2)cc1
In short: as §1

[5] = compound: Nc1ccccc1NC(=O)c1ccc(CNC(=O)OCc2cccnc2)cc1 [entinostat]
In short: as §1

[6] = compound: O=C(CCCCCCC(=O)Nc1ccccc1)NO [vorinostat]
In short: as §1

[7] = compound: O=C(CCCCCCNC(=O)c1cnc(N(c2ccccc2)c2ccccc2Cl)nc1)NO [citarinostat]
In short: as §1

[8] = compound: O=C(O)c1ccc2c(c1)nc(Nc1cccc(Cl)c1)c1ccncc12 [silmitasertib]
In short: as §1

[9] = compound: O=C1NC(=O)C(c2cnc3ccccn23)=C1c1cn2c3c(cc(F)cc13)CN(C(=O)N1CCCCC1)CC2
In short: as §1

[10] = compound: c1cc(OCCN2CCCCC2)cc(-c2n[nH]c3ccc(-c4nnc[nH]4)cc23)c1
In short: as §1

[11] = compound: c1cn2cc(-c3ccc4cn[nH]c4c3)nc(Nc3ccc(N4CCOCC4)cc3)c2n1 [entospletinib]
In short: as §1

Chain of UniProt Q8NHH9 (Q8NHH9 whole entry, looked up): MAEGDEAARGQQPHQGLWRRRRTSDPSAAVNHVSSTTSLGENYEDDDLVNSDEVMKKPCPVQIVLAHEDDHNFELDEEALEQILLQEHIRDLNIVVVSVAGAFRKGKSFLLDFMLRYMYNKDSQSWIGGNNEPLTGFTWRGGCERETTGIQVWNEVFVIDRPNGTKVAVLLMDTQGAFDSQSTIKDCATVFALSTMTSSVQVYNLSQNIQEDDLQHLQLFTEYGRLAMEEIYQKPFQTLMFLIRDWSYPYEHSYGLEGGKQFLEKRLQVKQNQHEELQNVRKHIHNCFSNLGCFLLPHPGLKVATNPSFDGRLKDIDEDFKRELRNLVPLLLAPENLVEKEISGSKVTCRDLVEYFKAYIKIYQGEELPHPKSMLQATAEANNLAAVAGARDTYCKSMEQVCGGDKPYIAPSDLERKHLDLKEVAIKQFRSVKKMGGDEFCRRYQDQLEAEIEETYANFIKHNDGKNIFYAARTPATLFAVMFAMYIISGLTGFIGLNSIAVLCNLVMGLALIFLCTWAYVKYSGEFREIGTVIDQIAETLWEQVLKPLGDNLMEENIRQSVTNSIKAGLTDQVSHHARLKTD
Chain of UniProt Q9Y3D8 (Q9Y3D8 whole entry, looked up): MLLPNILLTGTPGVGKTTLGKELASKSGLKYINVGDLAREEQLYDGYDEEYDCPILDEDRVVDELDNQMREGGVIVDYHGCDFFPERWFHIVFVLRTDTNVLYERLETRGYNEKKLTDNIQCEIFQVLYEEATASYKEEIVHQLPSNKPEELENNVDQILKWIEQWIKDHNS
Chain of UniProt P30837 (P30837 whole entry, looked up): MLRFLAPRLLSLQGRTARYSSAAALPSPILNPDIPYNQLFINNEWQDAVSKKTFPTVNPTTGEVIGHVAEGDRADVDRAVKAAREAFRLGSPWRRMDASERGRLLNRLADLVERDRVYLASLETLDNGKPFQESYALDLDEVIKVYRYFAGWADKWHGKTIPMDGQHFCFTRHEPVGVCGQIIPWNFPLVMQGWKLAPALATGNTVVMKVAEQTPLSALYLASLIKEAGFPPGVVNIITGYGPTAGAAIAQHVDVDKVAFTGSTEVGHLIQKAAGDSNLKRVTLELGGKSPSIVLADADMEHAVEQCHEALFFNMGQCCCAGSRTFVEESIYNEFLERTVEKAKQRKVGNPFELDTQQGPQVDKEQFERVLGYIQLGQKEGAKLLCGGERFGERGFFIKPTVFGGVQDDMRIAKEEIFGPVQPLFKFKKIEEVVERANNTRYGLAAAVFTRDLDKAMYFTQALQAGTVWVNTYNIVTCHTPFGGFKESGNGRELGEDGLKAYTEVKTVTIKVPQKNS
Chain of UniProt Q53FZ2 (Q53FZ2 whole entry, looked up): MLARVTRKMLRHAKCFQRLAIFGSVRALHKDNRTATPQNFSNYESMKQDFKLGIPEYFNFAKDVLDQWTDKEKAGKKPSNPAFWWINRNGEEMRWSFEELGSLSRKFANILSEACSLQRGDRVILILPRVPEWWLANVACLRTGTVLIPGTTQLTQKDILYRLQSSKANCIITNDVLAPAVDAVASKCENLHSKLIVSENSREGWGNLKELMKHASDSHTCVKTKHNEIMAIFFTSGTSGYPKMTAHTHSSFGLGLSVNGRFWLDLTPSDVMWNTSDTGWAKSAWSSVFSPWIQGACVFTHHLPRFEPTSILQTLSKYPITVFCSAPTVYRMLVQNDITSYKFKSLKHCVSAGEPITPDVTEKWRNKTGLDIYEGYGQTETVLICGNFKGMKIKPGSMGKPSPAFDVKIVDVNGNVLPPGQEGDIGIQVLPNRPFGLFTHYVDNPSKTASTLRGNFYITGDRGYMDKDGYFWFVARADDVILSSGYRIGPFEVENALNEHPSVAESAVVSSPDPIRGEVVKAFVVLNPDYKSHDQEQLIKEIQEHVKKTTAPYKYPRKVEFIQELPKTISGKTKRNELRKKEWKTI
Chain of UniProt P42330 (P42330 whole entry, looked up): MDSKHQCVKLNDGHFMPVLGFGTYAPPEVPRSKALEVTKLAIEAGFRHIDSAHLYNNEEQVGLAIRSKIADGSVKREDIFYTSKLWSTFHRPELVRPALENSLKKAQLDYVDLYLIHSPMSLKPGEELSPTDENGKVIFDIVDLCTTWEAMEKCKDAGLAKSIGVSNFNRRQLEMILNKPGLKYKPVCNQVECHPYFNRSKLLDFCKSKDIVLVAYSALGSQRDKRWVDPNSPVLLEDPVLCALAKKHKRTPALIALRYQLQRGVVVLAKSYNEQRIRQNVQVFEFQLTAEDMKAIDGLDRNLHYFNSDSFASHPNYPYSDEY
Chain of UniProt Q9Y312 (Q9Y312 whole entry, looked up): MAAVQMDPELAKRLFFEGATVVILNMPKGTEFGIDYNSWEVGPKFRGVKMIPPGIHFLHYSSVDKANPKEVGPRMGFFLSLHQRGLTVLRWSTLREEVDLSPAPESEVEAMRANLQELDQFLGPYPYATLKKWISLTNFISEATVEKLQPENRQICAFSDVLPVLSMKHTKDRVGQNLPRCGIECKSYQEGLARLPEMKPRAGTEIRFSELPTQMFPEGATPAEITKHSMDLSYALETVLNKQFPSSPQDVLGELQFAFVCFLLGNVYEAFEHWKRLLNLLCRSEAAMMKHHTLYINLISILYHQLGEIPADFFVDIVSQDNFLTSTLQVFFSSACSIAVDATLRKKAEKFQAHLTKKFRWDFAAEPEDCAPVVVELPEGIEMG
Chain of UniProt Q9UHQ4 (Q9UHQ4 whole entry, looked up): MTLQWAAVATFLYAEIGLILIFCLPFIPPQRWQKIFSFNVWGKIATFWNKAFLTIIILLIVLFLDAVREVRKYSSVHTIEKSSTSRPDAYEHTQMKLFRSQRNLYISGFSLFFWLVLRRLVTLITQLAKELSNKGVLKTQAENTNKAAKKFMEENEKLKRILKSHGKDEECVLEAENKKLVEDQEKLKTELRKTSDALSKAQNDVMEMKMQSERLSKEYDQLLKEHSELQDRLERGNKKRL
Chain of UniProt Q9Y487 (Q9Y487 whole entry, looked up): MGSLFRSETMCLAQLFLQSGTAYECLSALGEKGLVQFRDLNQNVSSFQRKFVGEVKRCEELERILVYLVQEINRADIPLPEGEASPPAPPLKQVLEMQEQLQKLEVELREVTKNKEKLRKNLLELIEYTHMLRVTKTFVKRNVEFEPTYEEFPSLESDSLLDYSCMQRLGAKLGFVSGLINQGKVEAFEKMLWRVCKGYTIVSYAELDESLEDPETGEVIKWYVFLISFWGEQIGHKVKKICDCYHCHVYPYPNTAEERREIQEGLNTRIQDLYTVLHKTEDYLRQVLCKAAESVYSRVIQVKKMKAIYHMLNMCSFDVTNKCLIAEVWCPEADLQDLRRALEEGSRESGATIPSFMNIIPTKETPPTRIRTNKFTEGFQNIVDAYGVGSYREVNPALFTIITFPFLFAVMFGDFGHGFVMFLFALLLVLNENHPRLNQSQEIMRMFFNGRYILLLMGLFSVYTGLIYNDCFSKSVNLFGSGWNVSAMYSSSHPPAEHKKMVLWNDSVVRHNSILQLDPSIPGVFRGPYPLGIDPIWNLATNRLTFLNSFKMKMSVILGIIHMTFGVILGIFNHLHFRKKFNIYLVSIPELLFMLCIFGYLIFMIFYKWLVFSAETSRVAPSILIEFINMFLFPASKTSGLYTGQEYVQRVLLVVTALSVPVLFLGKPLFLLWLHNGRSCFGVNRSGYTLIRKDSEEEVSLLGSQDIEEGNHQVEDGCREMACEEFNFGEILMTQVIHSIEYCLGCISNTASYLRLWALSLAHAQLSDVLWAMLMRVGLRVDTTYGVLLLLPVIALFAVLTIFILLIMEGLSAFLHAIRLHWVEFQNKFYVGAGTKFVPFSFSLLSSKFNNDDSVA
Chain of UniProt O43861 (O43861 whole entry, looked up): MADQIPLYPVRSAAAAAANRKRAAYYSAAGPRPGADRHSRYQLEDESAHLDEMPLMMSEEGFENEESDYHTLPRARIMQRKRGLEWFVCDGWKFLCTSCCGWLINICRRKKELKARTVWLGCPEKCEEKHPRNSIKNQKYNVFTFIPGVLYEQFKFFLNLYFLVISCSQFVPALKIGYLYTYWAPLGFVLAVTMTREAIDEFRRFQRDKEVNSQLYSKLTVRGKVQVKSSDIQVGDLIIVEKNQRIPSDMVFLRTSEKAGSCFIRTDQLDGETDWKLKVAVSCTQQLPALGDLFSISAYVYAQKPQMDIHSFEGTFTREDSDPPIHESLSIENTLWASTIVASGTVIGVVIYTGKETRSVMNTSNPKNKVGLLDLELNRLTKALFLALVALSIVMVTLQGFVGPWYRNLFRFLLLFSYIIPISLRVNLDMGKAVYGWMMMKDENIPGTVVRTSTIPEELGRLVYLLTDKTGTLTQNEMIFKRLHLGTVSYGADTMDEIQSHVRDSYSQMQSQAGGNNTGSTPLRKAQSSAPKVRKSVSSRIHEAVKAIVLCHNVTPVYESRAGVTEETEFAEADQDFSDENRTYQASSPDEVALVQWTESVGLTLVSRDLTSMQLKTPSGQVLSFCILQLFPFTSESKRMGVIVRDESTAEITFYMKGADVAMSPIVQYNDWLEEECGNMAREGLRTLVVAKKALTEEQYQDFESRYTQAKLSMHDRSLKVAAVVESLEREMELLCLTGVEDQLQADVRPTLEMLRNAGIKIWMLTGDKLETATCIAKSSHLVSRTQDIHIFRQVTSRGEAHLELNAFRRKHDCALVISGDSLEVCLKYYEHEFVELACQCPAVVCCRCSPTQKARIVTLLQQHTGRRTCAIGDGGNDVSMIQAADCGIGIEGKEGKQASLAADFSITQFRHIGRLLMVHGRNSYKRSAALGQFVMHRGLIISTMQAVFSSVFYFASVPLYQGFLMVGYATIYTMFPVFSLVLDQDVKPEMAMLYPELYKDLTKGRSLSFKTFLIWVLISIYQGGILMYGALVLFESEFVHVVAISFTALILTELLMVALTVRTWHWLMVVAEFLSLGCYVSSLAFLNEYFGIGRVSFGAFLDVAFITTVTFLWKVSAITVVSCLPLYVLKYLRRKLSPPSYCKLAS
Chain of UniProt P18085 (P18085 whole entry, looked up): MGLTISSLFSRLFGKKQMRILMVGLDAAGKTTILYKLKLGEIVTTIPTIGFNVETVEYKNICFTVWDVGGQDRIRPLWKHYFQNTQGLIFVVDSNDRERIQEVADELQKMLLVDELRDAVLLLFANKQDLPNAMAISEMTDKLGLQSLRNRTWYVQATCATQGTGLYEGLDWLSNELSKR

Target | log2 fold change [1] | log2 fold change [2] | log2 fold change [3] | log2 fold change [4] | log2 fold change [5] | log2 fold change [6] | log2 fold change [7] | log2 fold change [8] | log2 fold change [9] | log2 fold change [10] | log2 fold change [11]
ARL6IP6 (UniProt Q8N6S5) | -0.085 | -0.125 | -0.073 | -0.015 | -0.021 | -0.007 | -0.058 | -0.014 | 0.011 | -0.059 | -0.091
BCAP29 isoform 2 (UniProt Q9UHQ4) | 0.001 | 0.049 | 0.034 | -0.094 | -0.014 | -0.064 | -0.015 | 0.031 | -0.043 | -0.036 | -0.005
ARMC8 (UniProt Q8IUR7) | -0.044 | 0.017 | -0.087 | 0.002 | -0.031 | -0.031 | 0.057 | 0.058 | 0.026 | -0.028 | -0.011
ATAD3A isoform 2 (UniProt Q9NVI7) | 0.011 | -0.088 | -0.128 | -0.088 | 0.053 | 0.123 | 0.076 | 0.051 | 0.12 | -0.127 | 0.024
ASNS (UniProt P08243) | -0.033 | -0.018 | -0.019 | 0.008 | -0.007 | 0.018 | 0.013 | -0.044 | -0.021 | -0.026 | 0.004
ARFRP1 (UniProt Q13795) | 0.167 | 0.108 | -0.173 | 0.067 | 0.117 | 0.054 | 0.025 | 0.013 | -0.085 | 0.074 | 0.024
BRAP (UniProt Q7Z569) | 0.056 | -0.063 | -0.113 | -0.015 | 0.003 | 0.069 | 0.037 | 0.073 | 0.124 | 0.064 | 0.002
ACSM3 (UniProt Q53FZ2) | 0.017 | 0 | 0.021 | -0.125 | 0.009 | 0.122 | 0.122 | 0.06 | -0.134 | -0.094 | -0.004
ATRN (UniProt O75882) | -0.007 | -0.023 | -0.073 | -0.031 | -0.016 | -0.006 | -0.004 | 0.006 | -0.538 (active) | -0.092 | 0.02
ADRM1 (UniProt Q16186) | -0.009 | -0.045 | -0.058 | 0.006 | -0.012 | 0.038 | 0.067 | 0 | 0.064 | -0.052 | -0.079
ACSF3 (UniProt Q4G176) | -0.016 | -0.073 | -0.098 | -0.184 | 0.069 | 0.007 | 0.197 | 0.109 | 0.035 | -0.107 | -0.059
ATP1B3 (UniProt P54709) | -0.065 | -0.011 | 0.066 | 0.004 | -0.041 | -0.007 | 0.037 | 0.002 | -0.057 | -0.088 | -0.031
ASB6 (UniProt Q9NWX5) | 0.076 | 0.161 | -0.216 | -0.032 | -0.12 | -0.075 | 0.106 | -0.006 | 0.059 | 0.07 | -0.065
ALDH1B1 (UniProt P30837) | 0 | -0.039 | -0.065 | -0.054 | -0.019 | 0.281 (active) | 0.051 | -0.037 | -0.015 | 0.058 | -0.018
AAR2 (UniProt Q9Y312) | -0.016 | -0.015 | 0.066 | -0.034 | 0.026 | 0.19 | -0.009 | 0.035 | 0.04 | -0.067 | -0.017
ADD3 isoform 2 (UniProt Q9UEY8) | 0.03 | 0.059 | -0.009 | -0.002 | -0.018 | -0.119 | 0.08 | -0.002 | 0.019 | -0.02 | -0.066
ARF4 (UniProt P18085) | -0.011 | 0.025 | -0.082 | -0.06 | -0.002 | -0.024 | 0.041 | -0.017 | -0.069 | -0.004 | -0.088
ADPRHL2 (UniProt Q9NX46) | -0.022 | -0.02 | -0.056 | -0.045 | 0.027 | -0.039 | 0.076 | -0.045 | -0.028 | 0.055 | 0.024
ATP6V0A2 (UniProt Q9Y487) | -0.002 | -0.072 | -0.143 | -0.024 | 0.021 | 0 | 0.036 | 0.079 | 0.061 | -0.043 | 0.009
ALDH9A1 (UniProt P49189) | 0.079 | 0.051 | -0.024 | 0 | -0.014 | -0.209 | -0.014 | -0.033 | 0.025 | 0.055 | 0.066
AK6 (UniProt Q9Y3D8) | -0.034 | -0.072 | -0.043 | -0.138 | 0.145 | 0.074 | 0.103 | 0.058 | -0.051 | -0.009 | -0.048
AP2M1 (UniProt Q96CW1) | -0.293 (active) | 0.004 | 0.012 | -0.003 | -0.007 | 0.06 | -0.004 | 0.029 | -0.237 (active) | -0.209 | 0.025
ASS1 (UniProt P00966) | -0.054 | -0.184 | -0.087 | 0.026 | 0.096 | -0.052 | -0.037 | 0.02 | -0.013 | 0.013 | 0.096
ATP13A3 (UniProt Q9H7F0) | -0.072 | 0.027 | -0.082 | 0.039 | 0.026 | -0.026 | -0.033 | 0.048 | 0.02 | -0.099 | 0.042
ATP9B (UniProt O43861) | -0.58 (active) | -0.028 | 0.052 | -0.029 | -0.24 | -0.044 | 0.135 | 0.071 | 0.029 | -0.048 | -0.134
ARL6IP4 (UniProt Q66PJ3) | -0.035 | 0.221 | 0.025 | 0.013 | -0.04 | -0.011 | 0.04 | -0.017 | -0.007 | -0.017 | 0.034
AKR1C3 (UniProt P42330) | 0.119 | 0.064 | 0.235 | -0.032 | 0.106 | -0.058 | 0.049 | 0.126 | 0.211 | 0.154 | -0.011
ATL2 (UniProt Q8NHH9) | -0.021 | -0.03 | -0.165 | -0.094 | -0.025 | 0.017 | -0.023 | -0.004 | -0.025 | -0.058 | 0.016
